ST2 IL33 inh: inhibitors of human ST2 (IL1RL1) binding to IL-33; AID 1259354; inhibition, % for hits at 17 µM; 2.3% of 78,000 active; AlphaLISA ST2-Fc/biotin-IL-33 interaction, 1 h; in the data active means inhibition above about 30%
Target sequence (Q01638 whole entry, looked up): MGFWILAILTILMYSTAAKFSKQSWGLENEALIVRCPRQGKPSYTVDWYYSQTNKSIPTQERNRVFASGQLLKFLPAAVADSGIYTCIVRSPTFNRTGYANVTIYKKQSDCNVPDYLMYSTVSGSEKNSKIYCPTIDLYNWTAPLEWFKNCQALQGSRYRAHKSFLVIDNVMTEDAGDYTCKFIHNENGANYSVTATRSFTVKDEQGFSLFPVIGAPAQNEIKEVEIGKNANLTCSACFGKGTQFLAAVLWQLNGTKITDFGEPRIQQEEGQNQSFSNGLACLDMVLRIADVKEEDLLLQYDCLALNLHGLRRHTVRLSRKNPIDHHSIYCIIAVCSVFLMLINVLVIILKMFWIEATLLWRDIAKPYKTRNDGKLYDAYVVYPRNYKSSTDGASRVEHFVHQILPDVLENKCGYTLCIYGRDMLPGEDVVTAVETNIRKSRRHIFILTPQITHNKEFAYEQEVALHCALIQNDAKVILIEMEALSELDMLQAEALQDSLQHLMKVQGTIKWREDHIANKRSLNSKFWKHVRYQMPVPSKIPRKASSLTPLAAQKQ
Numbers without * were called inactive; i = inactive; ! = not active in a repeat. The entries come from a sample that favours hits as a whole.

SMILES | ST2 IL33 inh
COc1ccc(NC2OC(=O)c3c2ccc(OC)c3OC)cc1 (configuration not stated) | i
O=C(Cc1ccc2c(c1)NC(=O)CO2)NCc1cccnc1N1CCCCCCC1 | i
COc1ccc(C(=O)NCCNc2ccc([N+](=O)[O-])cc2)cc1Cl | i
O=C(NCCNc1ccc(Cl)cc1[N+](=O)[O-])c1ccc(Br)o1 | i
Cc1c(N=Cc2cc([N+](=O)[O-])ccc2N2CCCCC2)c(=O)n(-c2ccccc2)n1C | 44%*
Clc1ccc(-c2ncnn2-c2ccc(Br)cc2)cc1 | 33%*!
Cc1ccccc1NC1CC(C)Nc2c(C)cccc21 (configuration not stated) | 39%*
O=C(c1ccc2nc3sc4c(c3c(=O)n2c1)CCCC4)N1CCN(c2ccccc2)CC1 | 31%*
COC(=O)CSc1nc2ccccc2c(=O)n1-c1ccccc1 | i
C=CCOC(=O)C1=C(C)N=C2SCCC(=O)N2C1c1ccc(C(C)(C)C)cc1 (configuration not stated) | i
O=C(NC[C@H]1O[C@@H](CO)[C@@H](O)[C@H]1N1CCN(c2ccccc2)CC1)c1ccc(F)c(Cl)c1 | i
COCC(=O)N[C@H]1C[C@H]2C(=O)NC[C@@H](CCC(=O)N3CCN(c4ccccn4)CC3)N2C1 | 51%*
Cc1ccccc1C(=O)Nc1nnc(SCC(=O)NCC2CCCO2)s1 (configuration not stated) | i
O=C(O)c1cc2c3c(c1)C1C=CCC1C(c1ccc(F)cc1)N3CC1CC=CC21 (configuration not stated) | i
Cc1ccc(S(=O)(=O)N2CCN(c3ccc([N+](=O)[O-])c(N4CCOCC4)c3)CC2)cc1 | i
CCN(CCN1CCCC1)C(=O)c1cccc2cnccc12 | i
COc1ccc2c(c1)OC(C)CN(CCC(=O)NCCCc1ccncc1)C2 (configuration not stated) | i
CCN(CCCNC(=O)c1cc2cc3ccc(Cl)cc3nc2o1)c1ccccc1 | 34%*!
Cc1nc2ccccc2c2c1C(=O)N(c1ccc(F)cc1F)C2=O | i
CC(C)CCCC1CN(C(=O)c2ccc(N3CCN(C)CC3)cc2)CCO1 (configuration not stated) | i
Cc1cc(N2N=C(c3ccccc3)CC2=O)nc(-c2ccccc2O)n1 | 31%*
Oc1oc(-c2ccc(Br)cc2)nc1C=Nc1ccc(Cl)cc1Cl | i
O=C1NC(=O)/C(=C\c2cccc(OCc3ccc([N+](=O)[O-])cc3)c2)S1 | i
O=S(=O)(Nc1nc2ccccc2s1)c1cccc2nsnc12 | i
CCOc1ccc(NC2=CC(=NS(=O)(=O)c3ccc(OC)cc3)c3ccccc3C2=O)cc1 | 94%*
SMILES | ST2 IL33 inh
O=C(CCc1cc(=O)[nH]o1)N1C[C@@H]2C3CCC(CC3)[C@@H]2C1 | i
Cc1cc(=O)c2c([nH]1)C(O)=C(CN(C)C)C(=O)C2=O | 43%*
N#Cc1ccc(CNC(=O)[C@@H]2Cc3nc[nH]c3CN2Cc2ccc(OC(F)(F)F)cc2)cc1 | i
Cc1ccsc1C(=O)NCCC1CN(Cc2ccco2)CCO1 (configuration not stated) | i
Cc1ccc(C(=O)N2CCc3c(c(C(=O)N4CCNC(=O)C4)nn3CCCc3ccccc3)C2)s1 | 30%*
COc1cc(/C=C2/SC(=O)NC2=O)ccc1O | i
Cc1cc(Br)ccc1OCC(=O)Nc1ccncc1 | i
COc1ccc(CNc2ccc3c(c2)ncn3C2CCCCC2)cc1 | 39%*
Cc1ccn2c(NC(=O)C(C)(C)C)c(-c3ccccc3)nc2c1 | i
CSC1=N/C(=C\c2cc3c(cc2Br)OCO3)C(=O)S1 | i
NC(=O)c1csc(-c2cc(NC3CCCC3)nc3[nH]ccc23)n1 | i
O=C(Cn1c2ccccc2c(=O)c2ccccc21)Nc1ccccc1C(F)(F)F | 39%*
CCCCNC(=O)c1noc2c1CCc1cc(OC)ccc1-2 | i
Cn1cc(CN2CC[C@H](c3nnc(-c4ccco4)o3)C2)c2ccccc21 | i
COc1cc(OC)c(/C=C2/C(=O)Nc3ccccc32)c(OC)c1 | i
CCSC1=N/C(=C\c2ccc(C(=O)O)cc2)C(=O)S1 | i
CCCNC(=O)c1ccc(Cn2c(=O)c3cc(OC)c(OC)cc3n(CC(N)=O)c2=O)cc1 | i
CC(C)(C)CN1CC(NC(=O)c2cc(=O)[nH]c3ccc(F)cc23)CC1=O (configuration not stated) | i
O=C(Nc1ccc2c(c1)OCCO2)C1CCCCN1S(=O)(=O)c1ccccc1 (configuration not stated) | i
CS(=O)(=O)c1ccc(CN2C[C@H](O)C[C@H]2c2nc(-c3ccc(F)cc3)no2)cc1 | i
C=CCN(CC=C)S(=O)(=O)c1ccc(C(=O)Nc2nnc(-c3cccc(OC)c3)o2)cc1 | i
NCCCNc1ccc(Cl)cc1[N+](=O)[O-] | i
CCN(CC)/C(=C\C(=O)c1ccc([N+](=O)[O-])cc1)c1ccccc1 | 31%*
O=C(CSc1nnc2c(n1)[nH]c1ccccc12)Nc1ccc(Cl)c(Cl)c1 | i
Cc1cccc(OCCOCCOc2ccc(/C=C3\C(=O)NN(c4ccccc4)C3=O)cc2)c1 | 34%*
SMILES | ST2 IL33 inh
CC1=C(C(N)=O)C(c2ccc(F)cc2)n2nc(SCc3ccccc3F)nc2N1 (configuration not stated) | i
c1cc(N2CCOCC2)ncc1-c1noc([C@@H]2CCCN2C2CCOCC2)n1 | i
Cc1ccc(NC(=O)N2CCC(n3c(C)nc4cccnc43)CC2)cc1F | i
COc1ccc(S(=O)(=O)N2C[C@@H]3C[C@H](C2)c2c(-c4ccc5ccccc5c4)ccc(=O)n2C3)cc1 | i
O=C1CCc2cc(S(=O)(=O)N3CCCCCC3)ccc2N1 | i
Cc1cccc(/C=C2\NC(=O)N(Cc3ccc(Cl)cc3)C2=O)c1 | i
O=C(C[C@@H]1C[C@@H]2C=C[C@H]1C2)N1CCn2nc(C(=O)N3CCCC3)cc2C1 | i
COc1ccc(C(=O)Nc2ccc(N3CCCC3)cc2)cc1 | 59%*
CC(C(=O)N[C@H]1C[C@@H]2CC[C@H]1C2)N(c1ccccc1)S(C)(=O)=O (some centres not stated) | i
Cc1ccc(C23C[C@@H]4C[C@@H](CC(O)(C4)C2)C3)cc1[N+](=O)[O-] | 44%*
O=C(NC[C@H]1O[C@@H](CO)[C@@H](O)[C@H]1N1CCCC1)c1ccco1 | i
COC(C)c1cccc(-c2nccc3occc23)c1 (configuration not stated) | i
Cc1cc(NCCCN(C)C)n2c(nc3ccccc32)c1C#N | i
COc1ccc(-c2nn(-c3ccccc3C)cc2CNC2CCOCC2)cc1F | i
Cc1cc(C(=O)NCc2oc(C(C)(C)C)cc2C(=O)O)c(C)o1 | i
NC(=O)C1CCN([C@H]2[C@@H]3OC[C@@H](O3)[C@@H](NCc3cnc4ccccc4c3)[C@@H]2O)CC1 | i
OC[C@@H]1O[C@H](CNC2CCCCC2)[C@H](N2CCN(c3cccc(C(F)(F)F)c3)CC2)[C@@H]1O | i
COc1ccc(Nc2cc(C)nc(Nc3ccc(NC(=O)CC4CCCC4)cc3)n2)cc1 | 30%*
Cc1ccc(S(=O)(=O)Cc2noc([C@@H]3C[C@@H](O)CN3Cc3ccc(S(C)(=O)=O)cc3)n2)cc1 | i
O=S(=O)(Nc1ccccn1)c1ccc(Br)cc1 | i
COc1cccc(C2C(C(=O)Nc3ccc(C)cn3)=C(C)NC3=C2C(=O)CCC3)c1 (configuration not stated) | i
O=C(CN1CCCN(Cc2cccc(F)c2)S1(=O)=O)Nc1ccccc1F | i
CC(Oc1ccccc1)C(=O)N1CCN(c2ccc([N+](=O)[O-])cc2)CC1 (configuration not stated) | 48%*
Cc1ccc([N+](=O)[O-])cc1S(=O)(=O)Nc1cccc(C(=O)O)c1 | i
O=C(NCCc1ccc(Cl)cc1)c1ccc(Cn2c(=O)[nH]c3ccsc3c2=O)cc1 | 37%*!
SMILES | ST2 IL33 inh
Cc1cccc(CSC2=NCCN2C(=O)c2ccc3c(c2)OCO3)c1 | i
COc1ccc(NS(=O)(=O)c2cccc(C(=O)Nc3ccc(C)cc3)c2)cc1 | i
COc1ccc(-c2csc(NC(=O)c3cc(=O)c4ccccc4o3)n2)cc1 | i
CCC(C)N=Cc1c(NCCO)nc2c(C)cccn2c1=O (configuration not stated) | i
COc1ccc2c(=O)c(Oc3ccccc3)c(C(F)(F)F)oc2c1 | i
Cc1ccc(C(=O)Nc2ccccc2NC(=O)c2ccc(C)o2)o1 | i
CC(=O)N1c2ccccc2N=C(c2ccccc2)CC1c1ccccc1 (configuration not stated) | i
COc1ccc(Br)cc1CN1CCC(O)CC1 | i
CCOC(=O)C1C(=O)C=C(c2ccc(OC)c(OC)c2)CC1c1cccs1 (configuration not stated) | i

Screening results as filed in PubChem.
